Shown are actives, neighbours in structure and some others; about 13% of the full set was active somewhere.
HSD17B inh = inhibitors of human HSD17B10 dehydrogenase; Q99714; recombinant HSD17B10, NADH fluorescence kinetic; Potency, µM (series often up to 57.1 µM), for the others: at the top dose activity change, negative = inhibition, usual class: inhibitors; actives 7.6% (n = 75,000); AID 893;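 further: the protocol describes HADH2 (HSD17B10) and not the HSD17B4 of the title; potency means the concentration at half of the fitted maximal effect; on the % scale 0 is the no-effect control and ±100 the full control effect; nearly all actives have a fitted effect of over 70% in size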
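20 nM HADH2, pH 9.0 Tris/Tween; cpd preinc 15 min RT; start w/ 1 mM NAD+ + 90 uM b-hydroxybutyryl-CoA; kinetic fluor ex360/em450 q30s x 4 min; delta last-first.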
A350 fluor = A350 region autofluorescence; Compound autofluorescence, 340/450 nm, Alexa 350 dye-equivalents; active compounds read high; max dye-equivalent concentration, M; actives 11% (n = 59,000); AID 590; in the data active means max dye-equivalent concentration above about 10 nM; inconclusive means mostly about 1.1 nM to 9.6 nM
AID923 = qHTS Assay for Allosteric/Competitive Inhibitors of Caspase-1: Spectroscopic Profiling in AFC Spectral Region | compound fluorescence, AFC spectral region (405/520 nm) | Potency, µM (top dose mostly 57.5 µM), inactives show at the highest dose fluorescence increase, usual class: activators | actives 1.1% (n = 75,000) | AID 923, 2007; further: potency means the concentration at half of the fitted maximal effect; 0% is about no effect
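Titrations up to 57 uM read every 20 sec for 3 min (405/520 nm) with 50 nM caspase 1 and 5 uM Ac-WEHD-AFC, pH 7.5 HEPES buffer. Fluorescence-vs-time intercept gave baseline, scaled against on-plate AFC standard.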
HADH2 inh = blocks human hydroxyacyl-CoA dehydrogenase type II. recombinant HADH2, NADH fluorescence, beta-hydroxybutyryl-CoA. Q99714. AID 886. actives 3.4% (n = 73,000). Potency, µM (series often up to 57.1 µM), inactives show top-dose activity change, negative = inhibition, actives largely listed as inhibitors; further: potency means the concentration at half of the fitted maximal effect; on the % scale 0 is the no-effect control and ±100 the full control effect; nearly all actives have a fitted effect of over 60% in size
Target sequence (Q99714 whole entry, looked up, one chain of several): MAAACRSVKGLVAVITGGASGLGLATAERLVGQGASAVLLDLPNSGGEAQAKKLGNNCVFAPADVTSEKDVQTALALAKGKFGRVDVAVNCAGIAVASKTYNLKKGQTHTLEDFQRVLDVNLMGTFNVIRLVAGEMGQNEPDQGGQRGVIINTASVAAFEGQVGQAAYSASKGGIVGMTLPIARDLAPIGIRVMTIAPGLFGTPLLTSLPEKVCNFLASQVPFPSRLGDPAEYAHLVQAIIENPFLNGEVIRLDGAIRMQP
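E. coli-expressed His-tagged HADH2 tested at 20 nM in alkaline Tris buffer (pH 9.0); oxidation of 90 uM beta-hydroxybutyryl-CoA with 1 mM NAD+ tracked fluorimetrically for 4 min.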
4MU fluor = compounds fluorescent in 4-MU spectral region | max dye-equivalent concentration, M | compound autofluorescence, 340/450 nm, 4-MU equivalents; active compounds read high | actives 11% (n = 59,000) | AID 589; in the data active means max dye-equivalent concentration above about 10 nM; inconclusive means mostly about 1.1 nM to 9.6 nM
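Compounds in 100 mM Tris, pH 8.0, incubated 15 min at room temperature, then fluorescence read at 340 nm excitation/450 nm emission. Signal converted to 4-MU dye-equivalent concentration using an on-plate six-point 4-MU standard curve.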
Active calls of the source: *; [ ] = another dose, or the depositor's remark. Unless noted, the call rests on the fitted dose curve; in most records, active means well fitted curve in the direction sought with a large enough effect; inconclusive means small, poorly fitted or top-dose-only effect, or another doubt; inactive means no such curve, though single readings can be large; an effect the other way counts as inactive or inconclusive.

N=C1N=C(N)c2cc3ccccc3cc21 was read as HSD17B inh 32µM*, AID923 18% and HADH2 inh inconclusive.
Screening c1ccc2c(c1)CCN(c1nc3cc4c(cc3s1)OCCO4)C2 returned HSD17B inh 32µM*, A350 fluor inactive, AID923 0%, HADH2 inh inconclusive and 4MU fluor inactive.
Screening CC(C)(C)n1nnnc1C(c1ccncc1)N1CCCCCC1 (configuration not stated) returned HSD17B inh 0%, A350 fluor inactive, AID923 2%, HADH2 inh 12% and 4MU fluor inactive.
Screening CCCCCCCC/C=C\CCCCCCCC(N)=O returned HSD17B inh -8%, AID923 0% and HADH2 inh -6%.
For COCCNc1oc(-c2ccc(Cl)cc2)nc1C#N the results were A350 fluor 9.5e-08M* and 4MU fluor 8.5e-08M*.
Screening CN(C)CCN1C(=O)CC[C@]2(C)C1=CC[C@@H]1[C@@H]2CC[C@]2(C)[C@H]1CC[C@]2(C)O returned HSD17B inh 4%[11.4 µM], A350 fluor inactive, AID923 -4%[11.5 µM], HADH2 inh 13%[11.4 µM] and 4MU fluor inactive.
For COC(=O)c1ccc(N2CCN(C)CC2)c(NC(=O)c2cc3ccccc3o2)c1 the results were HSD17B inh 0%, A350 fluor 3.1e-08M*, AID923 -2%, HADH2 inh -7% and 4MU fluor 3.3e-08M*.
For CCCn1c(C)nc2c(NC3CCN(Cc4ccccc4)C3)nc(C)nc21 (configuration not stated) the results were HSD17B inh 8%, AID923 0% and HADH2 inh 7%.
Cc1cccc(-n2ncc3c(NCCCn4ccnc4)ncnc32)c1 was read as HSD17B inh 25µM*, AID923 -4% and HADH2 inh inconclusive.
Screening O=C(NCCN1CCN(C(=O)c2cc3ccccc3oc2=O)CC1)c1cc2ccccc2oc1=O returned HSD17B inh 32µM*, A350 fluor inconclusive, AID923 0%, HADH2 inh -5% and 4MU fluor inconclusive.
Screening COCc1cc(C)nc(NC2CCCCC2)c1C#N returned HSD17B inh 25µM*, A350 fluor 1e-06M*, AID923 -1%, HADH2 inh -193% and 4MU fluor 8.4e-07M*.
Screening CC1CCN(C(c2cc3cc4c(cc3[nH]c2=O)OCO4)c2nnnn2CC2CCCO2)CC1 (configuration not stated) returned HSD17B inh 200%, A350 fluor 4e-07M*, AID923 0%, HADH2 inh inconclusive and 4MU fluor 4.4e-07M*.
For CCN(CC)CCN1C(=O)C(=O)/C(=C(/O)c2c(C)[nH]c(C(=O)OC)c2C)C1c1ccco1 (configuration not stated) the results were A350 fluor inactive and 4MU fluor inactive.
Cn1c(=O)cnc2cnc(OCc3ccccc3)nc21 was read as HSD17B inh -6%, A350 fluor inactive, AID923 3%, HADH2 inh -4% and 4MU fluor inactive.
Screening Cc1cc(=O)oc(C)c1C(=O)NCCNC(=O)c1c(C)cc(=O)oc1C returned A350 fluor 2.1e-08M* and 4MU fluor 1.8e-08M*.
Screening COc1ccc(-n2ncc3c(NCc4cccs4)ncnc32)cc1 returned HSD17B inh 32µM*, A350 fluor inactive, AID923 -2%, HADH2 inh 12% and 4MU fluor inactive.
Cc1ccc(S(=O)(=O)N[C@H]2COC(=O)C/C=C\[C@@H](C)[C@H](NS(=O)(=O)c3ccc(C)cc3)COC(=O)[C@H](C)NC(=O)C/C=C\[C@H]2C)cc1 was read as HSD17B inh -6%[11.4 µM], AID923 2%[11.5 µM] and HADH2 inh 8%[11.4 µM].
`COC(=O)c1[nH]c(C)c(/C(O)=C2\C(=O)C(=O)N(CCN3CCOCC3)C2c2ccccc2OC)c1C` (configuration not stated) gave A350 fluor inactive and 4MU fluor inactive.
Screening Cn1c(NCc2ccco2)nc2ccccc21 returned HSD17B inh -20%, A350 fluor inconclusive, AID923 0%, HADH2 inh -24% and 4MU fluor inconclusive.
For CC(C)(C)C1CCc2onc(C(=O)Nc3cnn(Cc4ccc(F)cc4)c3)c2C1 (configuration not stated) the results were HSD17B inh 25µM*, A350 fluor inactive, AID923 0%, HADH2 inh 12% and 4MU fluor inactive.
Screening Cc1nc(Cl)sc1C(=O)O returned HSD17B inh 13%, A350 fluor 4.6e-08M*, AID923 2%, HADH2 inh 0% and 4MU fluor 3.9e-08M*.
Screening Cn1c(=O)c(-c2cccc(F)c2)nc2cncnc21 returned HSD17B inh -18%, A350 fluor inconclusive, AID923 3%, HADH2 inh -18% and 4MU fluor inconclusive.
`COc1ccc(C(F)(F)F)cc1NC(=O)c1nc2nc(C)cc(C(F)F)n2n1` gave HSD17B inh 4µM*, A350 fluor 1.1e-08M*, AID923 2%, HADH2 inh 21% and 4MU fluor inconclusive.
`O=C(O)CCc1ccc(-c2ccc(Cl)cc2)n1CC(=O)O` gave HSD17B inh inconclusive, AID923 1% and HADH2 inh -11%[11.4 µM].
`Cc1ccccc1-c1ccc2ncnc(N3CCOCC3)c2c1` gave HSD17B inh 5%, A350 fluor inactive, AID923 -1%, HADH2 inh 8% and 4MU fluor inactive.
`Cc1nc(NCc2ccccc2)c2nc(-c3ccccc3)n(CC3CCN(C)CC3)c2n1` gave HSD17B inh 20µM*, AID923 -1% and HADH2 inh 9%.
`COc1cccc(CC(NC(C)=O)C(=O)NC2CCN(c3nc(C)cc(C)c3C#N)CC2)c1` (configuration not stated) gave HSD17B inh 25µM*, A350 fluor 9e-08M*, AID923 2%, HADH2 inh inconclusive and 4MU fluor 6.4e-08M*.
O=C(CSc1nnc2scc(-c3ccccc3)n12)NCc1ccc2c(c1)OCO2 was read as HSD17B inh 2%, A350 fluor inconclusive, AID923 -1%, HADH2 inh 5% and 4MU fluor inconclusive.
For CC(=O)OCC(=O)[C@@]1(O)CC[C@@H]2[C@@H]3CCC4=CC(=O)CC[C@@]4(C)[C@H]3C(=O)C[C@]21C the results were A350 fluor inactive, HADH2 inh -15% and 4MU fluor inactive.

Screens deposited in PubChem by National Center for Advancing Translational Sciences (NCATS).
